# Reference: paper PMC8384837, “Expanding the binding specificity for RNA recognition by a PUF domain”
# Numbering of substitutions follows the chain as printed.
# Assays:
# Assay in all cases: yeast three-hybrid, YBZ-1, SC-Leu-His + 0.5 mM 3-AT, 4 days
# Details in all cases: tags: N-Gal4 AD-HA kept; label: inside an RPR1-promoter hybrid RNA with tandem MS2 sites; ssRNA
# PUM1 PUF domain R3-GPD = PUM1 PUF domain R3-GPD (Homo sapiens, UniProt Q14671 828-1176, C935G;R936P;Q939D)
# How it was run: (§1)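 The interaction score is the log change in how often each variant appears, from input to selection. Frequencies came from PCR-amplified, Illumina-sequenced repeat regions of Pumilio-1 PUF domain libraries grown in strain YBZ-1 (LexA–MS2 coat fusion, HIS3 reporter) alongside matching RNA elements. Input plates were SC-Leu and selection plates were SC-Leu-His + 0.5 mM 3-AT, each for four days, and the log2 calculation used a pseudocount of 1 where a variant was absent.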
# PUM1 PUF domain R6-MHR = target: T1, PUM1 PUF domain R6-MHR (Homo sapiens, UniProt Q14671 828-1176, N1043M;Y1044H;Q1047R)
# T1 sequence: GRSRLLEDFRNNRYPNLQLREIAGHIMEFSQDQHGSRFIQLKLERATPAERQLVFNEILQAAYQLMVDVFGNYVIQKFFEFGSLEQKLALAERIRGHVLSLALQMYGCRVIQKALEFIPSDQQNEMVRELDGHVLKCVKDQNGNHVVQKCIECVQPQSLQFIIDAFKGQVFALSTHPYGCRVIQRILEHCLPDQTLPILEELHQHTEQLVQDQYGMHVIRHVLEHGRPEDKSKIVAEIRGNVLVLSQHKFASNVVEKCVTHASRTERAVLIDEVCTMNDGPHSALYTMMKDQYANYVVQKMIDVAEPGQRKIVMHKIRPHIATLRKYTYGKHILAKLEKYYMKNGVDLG
# How it was run: as §1
# PUM1 PUF domain R5-RFQ = PUM1 PUF domain R5-RFQ (Homo sapiens, UniProt Q14671 828-1176, C1007R;R1008F)
# How it was run: as §1
# PUM1 PUF domain R5-RHS = PUM1 PUF domain R5-RHS (Homo sapiens, UniProt Q14671 828-1176, C1007R;R1008H;Q1011S)
# How it was run: as §1
# PUM1 PUF domain R3-VRA = PUM1 PUF domain R3-VRA (Homo sapiens, UniProt Q14671 828-1176, C935V;Q939A)
# How it was run: as §1
# PUM1 PUF domain R5-DHC = PUM1 PUF domain R5-DHC (Homo sapiens, UniProt Q14671 828-1176, C1007D;R1008H;Q1011C)
# How it was run: as §1
# PUM1 PUF domain R4-NRN = PUM1 PUF domain R4-NRN (Homo sapiens, UniProt Q14671 828-1176, H972R;Q975N)
# How it was run: as §1
# PUM1 PUF domain R4-CNV = PUM1 PUF domain R4-CNV (Homo sapiens, UniProt Q14671 828-1176, N971C;H972N;Q975V)
# How it was run: as §1
# PUM1 PUF domain R5-KFS = PUM1 PUF domain R5-KFS (Homo sapiens, UniProt Q14671 828-1176, C1007K;R1008F;Q1011S)
# How it was run: as §1
# PUM1 PUF domain R5-GHS = PUM1 PUF domain R5-GHS (Homo sapiens, UniProt Q14671 828-1176, C1007G;R1008H;Q1011S)
# How it was run: as §1
# PUM1 PUF domain R5-WHV = PUM1 PUF domain R5-WHV (Homo sapiens, UniProt Q14671 828-1176, C1007W;R1008H;Q1011V)
# How it was run: as §1
# PUM1 PUF domain R6-TFS = target: T2, PUM1 PUF domain R6-TFS (Homo sapiens, UniProt Q14671 828-1176, N1043T;Y1044F;Q1047S)
# T2 sequence: T1 sequence with M216T, H217F, R220S
# How it was run: as §1
# PUM1 PUF domain R5-DRT = PUM1 PUF domain R5-DRT (Homo sapiens, UniProt Q14671 828-1176, C1007D;Q1011T)
# How it was run: as §1
# PUM1 PUF domain R8-LFQ = PUM1 PUF domain R8-LFQ (Homo sapiens, UniProt Q14671 828-1176, N1122L;Y1123F)
# Sequence of PUM1 PUF domain R8-LFQ (Q14671 828-1176 N1122L/Y1123F): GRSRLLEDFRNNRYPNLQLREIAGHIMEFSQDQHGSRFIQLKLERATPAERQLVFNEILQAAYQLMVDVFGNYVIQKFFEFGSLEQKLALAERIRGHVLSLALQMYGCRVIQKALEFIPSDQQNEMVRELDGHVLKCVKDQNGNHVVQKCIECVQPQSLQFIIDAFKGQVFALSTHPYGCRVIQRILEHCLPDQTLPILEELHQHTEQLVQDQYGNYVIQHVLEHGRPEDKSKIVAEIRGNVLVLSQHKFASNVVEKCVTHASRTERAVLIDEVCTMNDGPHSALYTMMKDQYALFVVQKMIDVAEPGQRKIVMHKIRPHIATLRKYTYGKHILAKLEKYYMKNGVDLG
# How it was run: as §1
# PUM1 PUF domain R3-SCR = PUM1 PUF domain R3-SCR (Homo sapiens, UniProt Q14671 828-1176, C935S;R936C;Q939R)
# How it was run: as §1
# PUM1 PUF domain R3-LSE = PUM1 PUF domain R3-LSE (Homo sapiens, UniProt Q14671 828-1176, C935L;R936S;Q939E)
# Sequence of PUM1 PUF domain R3-LSE (Q14671 828-1176 C935L/R936S/Q939E): as the sequence (Q14671 828-1176 N1122L/Y1123F) above, with C108L, R109S, Q112E, L295N, F296Y counted along it
# How it was run: as §1
# PUM1 PUF domain R3-MCR = PUM1 PUF domain R3-MCR (Homo sapiens, UniProt Q14671 828-1176, C935M;R936C;Q939R)
# How it was run: as §1
# PUM1 PUF domain R5-RWF = PUM1 PUF domain R5-RWF (Homo sapiens, UniProt Q14671 828-1176, C1007R;R1008W;Q1011F)
# Sequence of PUM1 PUF domain R5-RWF (Q14671 828-1176 C1007R/R1008W/Q1011F): as the sequence (Q14671 828-1176 N1122L/Y1123F) above, with C180R, R181W, Q184F, L295N, F296Y counted along it
# How it was run: as §1
# PUM1 PUF domain R7-RQN = PUM1 PUF domain R7-RQN (Homo sapiens, UniProt Q14671 828-1176, S1079R;N1080Q;E1083N)
# Sequence of PUM1 PUF domain R7-RQN (Q14671 828-1176 S1079R/N1080Q/E1083N): as the sequence (Q14671 828-1176 N1122L/Y1123F) above, with S252R, N253Q, E256N, L295N, F296Y counted along it
# How it was run: as §1
# PUM1 PUF domain R7-KGQ = PUM1 PUF domain R7-KGQ (Homo sapiens, UniProt Q14671 828-1176, S1079K;N1080G;E1083Q)
# Sequence of PUM1 PUF domain R7-KGQ (Q14671 828-1176 S1079K/N1080G/E1083Q): as the sequence (Q14671 828-1176 N1122L/Y1123F) above, with S252K, N253G, E256Q, L295N, F296Y counted along it
# How it was run: as §1
sequence,measurement,setting,value
GGCUAGAACUAGUGGAUCCCCCGGCGCCCGGCGGCUCGAGCCCGGGUAAGUGUAAAUAGUCUGCAUGCCGCCGGGCGCCAUGCCUGCAGGUCGACUCUAGAAAACAUG,binding signal,PUM1 PUF domain R3-GPD,1.39 log2 enrichment (interaction score)
same,binding signal,PUM1 PUF domain R6-MHR,5.76 log2 enrichment (interaction score)
same,binding signal,PUM1 PUF domain R5-RFQ,2.95 log2 enrichment (interaction score)
same,binding signal,PUM1 PUF domain R5-RHS,4.26 log2 enrichment (interaction score)
same,binding signal,PUM1 PUF domain R3-VRA,3.97 log2 enrichment (interaction score)
same,binding signal,PUM1 PUF domain R5-DHC,2.98 log2 enrichment (interaction score)
same,binding signal,PUM1 PUF domain R4-NRN,2.83 log2 enrichment (interaction score)
same,binding signal,PUM1 PUF domain R4-CNV,0.77 log2 enrichment (interaction score)
same,binding signal,PUM1 PUF domain R5-KFS,4.28 log2 enrichment (interaction score)
same,binding signal,PUM1 PUF domain R5-GHS,3.25 log2 enrichment (interaction score)
same,binding signal,PUM1 PUF domain R5-WHV,1.26 log2 enrichment (interaction score)
same,binding signal,PUM1 PUF domain R6-TFS,4.51 log2 enrichment (interaction score)
same,binding signal,PUM1 PUF domain R5-DRT,2.42 log2 enrichment (interaction score)
GGCUAGAACUAGUGGAUCCCCCGGCGCCCGGCGGCUCGAGCCCGGGUAAGUGUGAAUAGUCUGCAUGCCGCCGGGCGCCAUGCCUGCAGGUCGACUCUAGAAAACAUG,binding signal,PUM1 PUF domain R5-RFQ,3.05 log2 enrichment (interaction score)
same,binding signal,PUM1 PUF domain R5-RHS,3.89 log2 enrichment (interaction score)
same,binding signal,PUM1 PUF domain R5-DRT,2.11 log2 enrichment (interaction score)
GGCUAGAACUAGUGGAUCCCCCGGCGCCCGGCGGCUCGAGCCCGGGUAAGUGUACAUAGUCUGCAUGCCGCCGGGCGCCAUGCCUGCAGGUCGACUCUAGAAAACAUG,binding signal,PUM1 PUF domain R4-CNV,2.79 log2 enrichment (interaction score)
GGCUAGAACUAGUGGAUCCCCCGGCGCCCGGCGGCUCGAGCCCGGGUAAGUGUAUAUAGUCUGCAUGCCGCCGGGCGCCAUGCCUGCAGGUCGACUCUAGAAAACAUG,binding signal,PUM1 PUF domain R4-CNV,3.21 log2 enrichment (interaction score)
GGCUAGAACUAGUGGAUCCCCCGGCGCCCGGCGGCUCGAGCCCGGGUAAGCGUAAAUAGUCUGCAUGCCGCCGGGCGCCAUGCCUGCAGGUCGACUCUAGAAAACAUG,binding signal,PUM1 PUF domain R8-LFQ,2.86 log2 enrichment (interaction score)
GGCUAGAACUAGUGGAUCCCCCGGCGCCCGGCGGCUCGAGCCCGGGUAAGUGUAAGUAGUCUGCAUGCCGCCGGGCGCCAUGCCUGCAGGUCGACUCUAGAAAACAUG,binding signal,PUM1 PUF domain R3-VRA,1.39 log2 enrichment (interaction score)
same,binding signal,PUM1 PUF domain R3-SCR,3.4 log2 enrichment (interaction score)
same,binding signal,PUM1 PUF domain R3-LSE,2.76 log2 enrichment (interaction score)
GGCUAGAACUAGUGGAUCCCCCGGCGCCCGGCGGCUCGAGCCCGGGUAAGUGUAAUUAGUCUGCAUGCCGCCGGGCGCCAUGCCUGCAGGUCGACUCUAGAAAACAUG,binding signal,PUM1 PUF domain R3-GPD,3.07 log2 enrichment (interaction score)
same,binding signal,PUM1 PUF domain R3-SCR,3.35 log2 enrichment (interaction score)
same,binding signal,PUM1 PUF domain R3-MCR,4.47 log2 enrichment (interaction score)
GGCUAGAACUAGUGGAUCCCCCGGCGCCCGGCGGCUCGAGCCCGGGUAAGUGUUAAUAGUCUGCAUGCCGCCGGGCGCCAUGCCUGCAGGUCGACUCUAGAAAACAUG,binding signal,PUM1 PUF domain R5-RHS,5.74 log2 enrichment (interaction score)
same,binding signal,PUM1 PUF domain R5-KFS,5.06 log2 enrichment (interaction score)
same,binding signal,PUM1 PUF domain R5-RWF,4.13 log2 enrichment (interaction score)
GGCUAGAACUAGUGGAUCCCCCGGCGCCCGGCGGCUCGAGCCCGGGUAAGUCUAAAUAGUCUGCAUGCCGCCGGGCGCCAUGCCUGCAGGUCGACUCUAGAAAACAUG,binding signal,PUM1 PUF domain R7-RQN,0.64 log2 enrichment (interaction score)
GGCUAGAACUAGUGGAUCCCCCGGCGCCCGGCGGCUCGAGCCCGGGUAAGUGUCAAUAGUCUGCAUGCCGCCGGGCGCCAUGCCUGCAGGUCGACUCUAGAAAACAUG,binding signal,PUM1 PUF domain R5-RHS,5.1 log2 enrichment (interaction score)
same,binding signal,PUM1 PUF domain R5-KFS,5.16 log2 enrichment (interaction score)
same,binding signal,PUM1 PUF domain R5-WHV,2.8 log2 enrichment (interaction score)
same,binding signal,PUM1 PUF domain R5-DRT,1.84 log2 enrichment (interaction score)
GGCUAGAACUAGUGGAUCCCCCGGCGCCCGGCGGCUCGAGCCCGGGUAAGUUUAAAUAGUCUGCAUGCCGCCGGGCGCCAUGCCUGCAGGUCGACUCUAGAAAACAUG,binding signal,PUM1 PUF domain R7-KGQ,5.56 log2 enrichment (interaction score)
same,binding signal,PUM1 PUF domain R7-RQN,3.78 log2 enrichment (interaction score)
